Assay [1] in a line: small molecules captured by biotinylated probe aFSTL3 – biochemical, small-molecule microarray, fluorescence 635/667, stem cell growth factor project, primary screen (AID 1064).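 Also: measures binding of the biotinylated anti-FSTL3 antibody to printed compounds.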 The note with it: higher = more signal.
The nature of assay [2]: binders from COS7 lysate, DM2A8 probe, primary screen, torsin A project, cell lysate, small-molecule microarray, fluorescence 635/667 (AID 1065). The note with it: higher = more signal, COS7 lysate expressing mutant human TOR1A.
A short description of assay [3]: small molecules captured by biotinylated probe aFGF2 – biochemical, small-molecule microarray, fluorescence 635/667, stem cell growth factor project, primary screen (AID 1067).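 Also: measures binding of biotinylated aFGF2 protein to printed compounds on slides; z-score merges feature fluorescence and signal-to-noise across triplicate slides.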 The note with it: higher = more signal.
Assay [4] is described as follows: small molecules captured by biotinylated probe aFGF10 – biochemical, small-molecule microarray, fluorescence 635/667, stem cell growth factor project, primary screen (AID 1071).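 Also: score merges 667 nm spot intensity and signal to noise from triplicate slides.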 The note with it: higher = more signal.
Assay [5] deals with Neurogenic locus notch homolog protein 2 (Homo sapiens) (UniProt Q04721). Briefly: small molecules binding Notch2 protein – biochemical, small-molecule microarray, 635 nm fluorescence, stem cell growth factors, primary screen (AID 1073). The note with it: higher = more signal.
Assay [6] concerns the target Pro-neuregulin-1, membrane-bound isoform (Homo sapiens) (UniProt Q02297). Briefly: small molecules binding neuregulin-1 protein – biochemical, small-molecule microarray, fluorescence 635/667, psychiatric disease protein project, primary screen (AID 1075).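 Also: score combines 667 nm spot fluorescence with signal to noise.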 The note with it: NRG1 binding, 635 nm fluorescence, higher = more signal.
Assay [7] concerns Neuregulin-1 EGF-like domain. Briefly: small molecules binding NRG1 EGF domain – biochemical, small-molecule microarray, 635 nm fluorescence, primary screen (AID 1081).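 Also: binding of the protein to compounds printed on small-molecule microarray slides.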 The note with it: higher = more signal.
A short description of assay [8]: FRG1 expression reporter modulators in myotubes – cell-based, C2C12 myotubes, firefly/Renilla luciferase, luminescence, FRG1 inhibition for FSHD, primary screen (AID 1084). The note with it: FRG1 promoter luciferase, higher = more signal, called active from +8 up or from −8 down.
Assay [9] in a line: small molecules captured by biotinylated probe aFST – biochemical, small-molecule microarray, fluorescence 635/667, stem cell growth factor project, primary screen (AID 1086).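 Also: score merges 667 nm fluorescence with signal-to-noise of each printed compound spot.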 The note with it: higher = more signal.
A short description of assay [10]: binders of probe aHhip on microarray, primary screen, stem cell growth factor project, biochemical, small-molecule microarray, fluorescence 635/667 (AID 1087).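 Also: score merges spot fluorescence at 667nm with spot signal to noise ratio.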 The note with it: higher = more signal.
The test system of assay [11] is PRMT1 (protein arginine N-methyltransferase 1). Briefly: small molecules binding arginine methyltransferase PRMT1 – biochemical, small-molecule microarray, 635 nm fluorescence, primary screen (AID 1088).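 Also: binding of Prmt1 protein to compounds spotted on small-molecule microarray slides.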 The note with it: higher = more signal.
The nature of assay [12]: growth effects on S. cerevisiae YJM789 – YJM789 clinical isolate, OD600, 24 h, basal, primary screen (AID 1089).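 Also: growth of clinical yeast isolate S. cerevisiae YJM 789 seeded 1000 cells per well; test concentration not given here.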 The note with it: higher = more signal, called active from +8 up or from −8 down.
A short description of assay [13]: S. pombe growth modifiers, basal conditions – strain 972, OD600, 24 h, no modulator, primary screen (AID 1090).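 Also: basal condition with compound alone and no growth modifier present; test concentration not given here.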 The note with it: S. pombe 972 growth, higher = more signal, called active from +8 up or from −8 down.
Assay [14] can be described thus: budding yeast growth modifiers under rapamycin – strain BY4716, OD600, 96 h, primary screen (AID 1091). Also: test concentration not given here. The note with it: S. cerevisiae BY4716 + rapamycin, higher = more signal, called active from +8 up or from −8 down.
For assay [15], the target named is Torsin-1A-interacting protein 2 (Homo sapiens) (UniProt Q8NFQ8). The assay is described as follows: small molecules binding lysate-expressed LULL1 – cell lysate, human LULL1 lysate, 635/667 nm fluorescence, primary screen (AID 1092).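 Also: probe is lysate of COS7 cells overexpressing human LULL1; score merges per-feature 667 nm fluorescence with signal-to-noise.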 The note with it: small-molecule microarray, hLULL1 lysate binding, 635 nm fluorescence; higher = more signal.
Assay [16] in a line: optical density change of DRC41 E. coli – strain DRC41, OD650, 24 h, E. coli filamentation project, primary screen (AID 1093).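 Also: MC1000 strain lacking acrAB efflux and sulA so SOS filamentation is blocked; test concentration not given here.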 The note with it: E. coli DRC41 growth, higher = more signal, called active from +8 up or from −8 down.
A short description of assay [17]: probe aLefty2 binding to arrayed compounds – biochemical, biotinylated probe, 635/667 nm fluorescence, primary screen (AID 1094).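 Also: score merges spot fluorescence near 667 nm with spot signal-to-noise ratio.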 The note with it: small-molecule microarray, higher = more signal.
Assay [18] deals with Noggin (protein binding on small-molecule microarray). The assay is described as follows: small molecules binding Noggin protein – biochemical, 635/667 nm fluorescence, primary screen (AID 1095).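 Also: score merges 667 nm feature fluorescence with signal to noise over triplicate slides.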 The note with it: 635 nm fluorescence, higher = more signal.
Assay [19] concerns the target Neurogenic locus notch homolog protein 3 (Homo sapiens) (UniProt Q9UM47). The assay is described as follows: small molecules binding NOTCH3 protein – biochemical, 635/667 nm fluorescence, primary screen (AID 1096). The note with it: small-molecule microarray, 635 nm fluorescence, higher = more signal.
The nature of assay [20]: probe aEGFR binding to arrayed compounds – biochemical, biotinylated probe, 635/667 nm fluorescence, primary screen (AID 1097).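 Also: probe is a biotinylated anti-EGFR antibody binding compounds printed on slides; score combines fluorescence near 667 nm and signal to noise of each spot.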 The note with it: small-molecule microarray, higher = more signal.

Active and inactive are the calls of the source.

Pro-neuregulin-1, membrane-bound isoform (Homo sapiens), sequence (Q02297 whole entry, looked up, the tested form may be a part, canonical isoform): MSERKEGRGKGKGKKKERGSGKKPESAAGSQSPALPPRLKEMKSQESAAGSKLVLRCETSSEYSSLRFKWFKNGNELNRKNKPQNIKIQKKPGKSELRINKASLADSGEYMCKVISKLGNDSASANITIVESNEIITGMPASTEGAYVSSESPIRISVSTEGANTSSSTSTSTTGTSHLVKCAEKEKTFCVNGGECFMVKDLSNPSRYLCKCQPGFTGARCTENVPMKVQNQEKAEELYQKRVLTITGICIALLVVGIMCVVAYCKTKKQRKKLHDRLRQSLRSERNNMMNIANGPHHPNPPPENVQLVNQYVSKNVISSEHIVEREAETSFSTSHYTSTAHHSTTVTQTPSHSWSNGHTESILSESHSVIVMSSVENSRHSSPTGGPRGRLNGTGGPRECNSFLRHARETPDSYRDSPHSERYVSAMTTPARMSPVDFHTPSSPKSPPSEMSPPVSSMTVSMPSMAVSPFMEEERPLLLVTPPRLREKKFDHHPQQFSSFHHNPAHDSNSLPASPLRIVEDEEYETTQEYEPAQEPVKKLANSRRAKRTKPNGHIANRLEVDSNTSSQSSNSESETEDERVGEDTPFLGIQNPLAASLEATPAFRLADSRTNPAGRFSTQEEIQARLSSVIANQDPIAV
Neurogenic locus notch homolog protein 2 (Homo sapiens), sequence (Q04721 whole entry, looked up, canonical isoform): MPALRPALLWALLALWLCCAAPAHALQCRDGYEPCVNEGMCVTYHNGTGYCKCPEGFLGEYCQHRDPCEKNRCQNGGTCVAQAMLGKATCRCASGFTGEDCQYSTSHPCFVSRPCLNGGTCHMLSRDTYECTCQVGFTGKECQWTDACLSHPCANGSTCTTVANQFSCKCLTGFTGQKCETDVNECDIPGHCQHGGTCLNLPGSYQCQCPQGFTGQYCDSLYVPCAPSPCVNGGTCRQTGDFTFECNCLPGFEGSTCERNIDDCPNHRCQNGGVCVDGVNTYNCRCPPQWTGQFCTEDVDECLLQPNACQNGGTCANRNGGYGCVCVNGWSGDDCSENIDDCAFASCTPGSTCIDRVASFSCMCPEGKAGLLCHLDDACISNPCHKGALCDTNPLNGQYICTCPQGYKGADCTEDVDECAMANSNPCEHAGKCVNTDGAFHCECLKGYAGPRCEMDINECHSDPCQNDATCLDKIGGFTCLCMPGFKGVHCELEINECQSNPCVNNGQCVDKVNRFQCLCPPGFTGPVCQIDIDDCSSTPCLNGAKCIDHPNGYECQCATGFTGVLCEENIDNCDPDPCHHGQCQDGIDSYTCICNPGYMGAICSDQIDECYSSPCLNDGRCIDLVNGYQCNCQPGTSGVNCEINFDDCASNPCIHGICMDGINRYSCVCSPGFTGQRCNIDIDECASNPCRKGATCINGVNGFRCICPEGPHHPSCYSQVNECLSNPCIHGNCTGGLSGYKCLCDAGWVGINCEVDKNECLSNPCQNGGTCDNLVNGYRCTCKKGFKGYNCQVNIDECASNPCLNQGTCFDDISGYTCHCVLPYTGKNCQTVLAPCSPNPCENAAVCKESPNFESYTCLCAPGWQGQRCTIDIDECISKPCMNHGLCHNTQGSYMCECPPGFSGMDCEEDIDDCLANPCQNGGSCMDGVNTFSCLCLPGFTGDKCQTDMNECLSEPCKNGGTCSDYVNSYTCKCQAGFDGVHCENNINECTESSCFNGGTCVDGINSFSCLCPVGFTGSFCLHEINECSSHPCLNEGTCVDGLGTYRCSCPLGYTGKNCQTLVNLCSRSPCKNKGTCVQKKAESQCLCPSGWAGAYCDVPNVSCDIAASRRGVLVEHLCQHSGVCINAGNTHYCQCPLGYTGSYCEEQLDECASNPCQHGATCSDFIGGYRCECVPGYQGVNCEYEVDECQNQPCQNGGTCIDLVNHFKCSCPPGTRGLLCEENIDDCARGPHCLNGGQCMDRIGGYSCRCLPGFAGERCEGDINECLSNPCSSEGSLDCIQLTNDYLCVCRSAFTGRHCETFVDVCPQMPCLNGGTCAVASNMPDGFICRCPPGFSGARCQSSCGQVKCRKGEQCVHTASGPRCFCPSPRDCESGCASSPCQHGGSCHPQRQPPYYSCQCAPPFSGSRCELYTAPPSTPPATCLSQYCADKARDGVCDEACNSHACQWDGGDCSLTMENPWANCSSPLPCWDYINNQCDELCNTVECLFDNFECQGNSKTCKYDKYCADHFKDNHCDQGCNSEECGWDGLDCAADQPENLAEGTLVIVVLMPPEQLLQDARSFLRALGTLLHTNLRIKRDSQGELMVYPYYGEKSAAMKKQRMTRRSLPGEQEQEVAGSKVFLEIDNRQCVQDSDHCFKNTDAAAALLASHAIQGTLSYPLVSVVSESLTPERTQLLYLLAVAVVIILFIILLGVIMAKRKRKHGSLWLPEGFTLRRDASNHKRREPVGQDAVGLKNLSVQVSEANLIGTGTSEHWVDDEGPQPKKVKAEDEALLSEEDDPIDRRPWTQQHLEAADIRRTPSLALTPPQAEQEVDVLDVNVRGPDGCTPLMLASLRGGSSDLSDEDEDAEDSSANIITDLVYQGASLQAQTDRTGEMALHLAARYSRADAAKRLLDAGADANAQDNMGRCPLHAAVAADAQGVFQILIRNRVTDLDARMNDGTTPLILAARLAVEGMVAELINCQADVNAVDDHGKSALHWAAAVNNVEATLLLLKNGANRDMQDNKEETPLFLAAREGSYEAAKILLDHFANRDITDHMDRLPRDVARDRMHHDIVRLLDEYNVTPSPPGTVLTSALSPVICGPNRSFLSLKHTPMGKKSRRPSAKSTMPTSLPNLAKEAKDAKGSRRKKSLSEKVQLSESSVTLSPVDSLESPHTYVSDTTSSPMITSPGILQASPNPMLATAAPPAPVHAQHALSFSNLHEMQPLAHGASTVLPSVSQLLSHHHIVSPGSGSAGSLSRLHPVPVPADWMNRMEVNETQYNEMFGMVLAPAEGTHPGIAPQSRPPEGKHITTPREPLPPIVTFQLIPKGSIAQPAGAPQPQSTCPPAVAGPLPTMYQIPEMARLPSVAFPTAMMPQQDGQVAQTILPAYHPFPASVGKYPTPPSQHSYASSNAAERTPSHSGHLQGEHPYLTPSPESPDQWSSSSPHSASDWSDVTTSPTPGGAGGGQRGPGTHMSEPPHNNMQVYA
Torsin-1A-interacting protein 2 (Homo sapiens), sequence (Q8NFQ8 whole entry, looked up): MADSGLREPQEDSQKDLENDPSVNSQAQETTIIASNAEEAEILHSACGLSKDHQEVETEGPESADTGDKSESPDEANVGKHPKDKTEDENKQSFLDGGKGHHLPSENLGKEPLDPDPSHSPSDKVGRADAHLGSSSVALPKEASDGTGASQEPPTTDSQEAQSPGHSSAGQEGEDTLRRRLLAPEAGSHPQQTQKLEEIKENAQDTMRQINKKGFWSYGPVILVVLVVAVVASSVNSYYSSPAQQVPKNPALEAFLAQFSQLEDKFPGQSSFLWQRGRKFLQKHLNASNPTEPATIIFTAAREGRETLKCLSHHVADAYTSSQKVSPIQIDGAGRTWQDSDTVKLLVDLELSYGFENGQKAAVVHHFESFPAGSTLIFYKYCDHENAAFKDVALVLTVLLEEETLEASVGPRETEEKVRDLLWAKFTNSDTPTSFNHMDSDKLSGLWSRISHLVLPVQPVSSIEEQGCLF

As to `CC(=O)OC[C@H]1O[C@H](CC=NO[C@H](C)c2cn([C@H](CO)Cc3ccccc3)nn2)C=C[C@@H]1OC(C)=O`, the composite z-score in [1] is -0.789; in assay [2], 0.379; in [3] it was -0.087; in [4], 0.541; in assay [5] it was 0.911; in [6], 1.33. The composite z-score was 0.711 in assay [7]; 0.246 in [9]; -0.201 in assay [10]; 1.34 in [11]; 1.06 in assay [15]; -0.0998 in [17]. Moreover, the composite z-score in [18] amounted to 0.61; in [19], 1; in [20], 0.009. Moreover, the z-score in assay [8] is 0.235 (inactive); in [12], 1.36 (inactive); in [13], 1.34 (inactive); in [14] it was 1.4 (inactive); in assay [16], 0.655 (inactive).
With `CCOC(=O)C1=NO[C@@]2(C=C(Br)C3(OCCCO3)[C@H]3O[C@H]32)C1`, the composite z-score in [1] is 0.224; in assay [2], 0.0735; in assay [3] it was -0.116; in assay [4] it was 1.05; in assay [5], 0.282; in [6], -0.467. The composite z-score is 0.646 in assay [7]; 0.248 in assay [9]; 0.0972 in assay [10]; -0.481 in [11]; 0.0603 in assay [15]; 0.105 in assay [17]. Also, the composite z-score in assay [18] was 1.42; in assay [19] it was 0.91; in assay [20], -0.004. The z-score in [8] was 0.0274 (inactive); in assay [12], 0.74 (inactive); in assay [13], 0.664 (inactive); in [14] it was -0.291 (inactive); in assay [16], 0.292 (inactive).
`CO[C@H]1COC(=O)CC=C[C@@H](C)[C@H](OC)COC(=O)[C@@H]2CCCN2C(=O)CC=C[C@@H]1C`: the composite z-score in assay [1] is -0.479; in [2], 2.11; in assay [3], -0.17; in assay [4], -0.0728; in [5] it was -0.162; in [6], -0.591. Further, the composite z-score in assay [7] was 0.87; in assay [9], 0.374; in assay [10], -0.169; in assay [11], 1.12; in assay [15], -0.328; in [17], -0.229. Besides, the results for the composite z-score in [18], in assay [19] and in [20] were 1.41, 0.716 and 0.0115, respectively. The z-score was -0.273 (inactive) in assay [8]; 0.221 (inactive) in assay [12]; -0.0931 (inactive) in assay [13]; -0.202 (inactive) in [14]; 0.619 (inactive) in assay [16].
In the case of `CCOC(=O)[C@H](CC(C)C)NC(=O)CCC1CC(OC(=O)NCc2cccc3ccccc23)CC2(CCCC(COC(=O)NCc3ccncc3)O2)O1` (stereo not given in full), the composite z-score in assay [1] is -0.678; in [2], 0.298; in [3], -0.151; in [4] it was 0.633; in assay [5] it was 1.12; in [6], 0.547. For the same compound, the composite z-score in assay [7] is 0.783; in [9], 0.407; in assay [10] it was -0.236; in [11] it was 1.56; in assay [15] it was 1.58; in assay [17] it was -0.166. Also, the composite z-score in assay [18] came to 0.433; in assay [19], 0.789; in assay [20], 0.157. Further, the z-score was -0.689 (inactive) in [8]; 0.649 (inactive) in [12]; 0.462 (inactive) in assay [13]; 0.678 (inactive) in assay [14]; 0.409 (inactive) in assay [16].
With `CO[C@@H]1C=CCC(=O)N[C@@H](C)C(=O)OC[C@@H](OC)[C@H](C)CCCC(=O)OC[C@H]1C`, the composite z-score in assay [1] is -0.198; in assay [2], 2.55; in assay [3] it was -0.129; in assay [4], 0.361; in [5], 0.0208; in [6], -0.677. In addition, the composite z-score is -0.951 in assay [7]; -0.331 in assay [9]; 0.176 in [10]; 1.44 in [11]; -2.13 in [15]; -0.153 in [17]. Besides, the composite z-score in assay [18] was 1.91; in [19], -1.04; in assay [20], -0.0485. Also, the z-score was 0.313 (inactive) in assay [8]; -0.465 (inactive) in [12]; -0.111 (inactive) in [13]; -1.17 (inactive) in assay [14]; 0.976 (inactive) in [16].
